Among the data in PubChem BioAssay (EPA / NIEHS) are AC50 and outcome values, retold here.

The structures appear in SMILES notation. More than one record can exist for a structure, and the calls need not agree. The source made the active and inactive calls. The calls were made as follows: active = hit-call score of the fitted dose curve at least 0.9, where 1 is the maximum; inactive = score below 0.9.

Read-out in this assay: Interferon-gamma inducible Protein 10 (IP10), CXCL10 (gene 3627)
The assay can be described thus: BSK_hDFCGF_IP10: BioMAP Diversity Plus: hDFCGF Assay for Interferon-gamma inducible Protein 10 (IP10) Biomarker Activity (AID 2283053). The conditions noted are these: primary human foreskin fibroblasts; actives raise or lower the signal. The protocol:
BSK_hDFCGF is a cell-based, multiplexed-readout assay that uses foreskin fibroblast, a human skin primary cell, with measurements taken at 24 hours after chemical dosing in a 96-well plate.BSK_hDFCGF_IP10 is an assay component measured in the BSK_hDFCGF assay. It measures IP-10 antibody related to regulation of gene expression using ELISA technology.Data from the assay component BSK_hDFCGF_IP10 was analyzed into 1 assay endpoint. This assay endpoint, BSK_hDFCGF_IP10, was analyzed with bidirectional fitting relative to DMSO as the negative control and baseline of activity. Using a type of binding reporter, gain or loss-of-signal activity can be used to understand changes in the signaling as they relate to the gene CXCL10. Furthermore, this assay endpoint can be referred to as a primary readout, because this assay has produced multiple assay endpoints where this one serves a signaling function. To generalize the intended target to other relatable targets, this assay endpoint is annotated to the cytokine intended target family, where the subfamily is chemotactic factor.
The levels of cell surface (or secreted, indicated by the prefix "s") biomarker endpoints were measured by ELISA. Overt cytotoxicity to cells in confluent adherent cultures (all systems other than the BT system) was assessed by measuring total protein levels using sulforhodamine B (SRB) staining in parallel cultures at the time of biomarker measurements, indicated as SRB endpoints. For proliferation assays for adherent cell types, individual cell types are cultured at sub-confluence and relative cell numbers quantified by SRB staining at time points optimized for each system (48 h: 3C and CASM3C systems; 72 h: BT and HDF3CGF systems; 96 h: SAg system). SRB was performed by staining cells with 0.1% SRB after fixation with 10% TCA and reading wells at 560 nm.Viability and proliferation of PBMC (T cells) was quantified by Alamar Blue reduction for the SAg and BT systems. For PBMC viability (referred to as PBMC Cytotoxicity within the assay endpoint names), cells were plated (75,000/well in a 96-well plate) and then chemical samples added for 1 h before addition of activators, SEB and TSST-1 (20 ng/mL final concentration each). Cells were incubated for 90 h. Then, Alamar Blue (20 uL/well) (Invitrogen, Cat DAL1100) was added for 6 h, and the plates were read with a fluorescence microplate reader at 546/580 nm (excitation/emission). For PBMC proliferation, cells were plated and activated as above but incubated for only 16 h prior to addition of Alamar Blue. Plates were read after 6 h.
As for `CC(C)(c1ccccc1)c1ccc(O)c(C(C)(C)c2ccccc2)c1`, the AC50 was 3.52 µM (active). With `CCSC(C)CC1CC(=O)C(C(CC)=NOC/C=C/Cl)=C(O)C1` (stereo not given), the outcome was inactive. Turning to `C=C(C)C(=O)[O][Sn]([CH2]CCC)([CH2]CCC)[CH2]CCC`, the AC50 is 0.148 µM (active).

Take `OCc1ccco1`: the outcome was inactive. Take `CC(=O)[O][Hg][c]1ccccc1`: the AC50 is 0.289 µM (active). For the compound `Nc1ccc(-c2ccc(N)c(Cl)c2)cc1Cl`, the outcome was inactive. `Oc1cccc2cccnc12`: the AC50 was 0.206 µM (active).

Consider `O=c1[nH]c(=O)[nH]c(=O)[nH]1`, for which the outcome was inactive.

Consider `CCCCCCCCC(=O)NCc1ccc(O)c(OC)c1`, for which the result was inactive.

Take `Oc1ccc(-c2ccccc2)cc1`: the result was inactive.

As to `CCOP(=S)(OCC)SCCS(=O)(=O)CC`, the result was inactive.

For `COP(=S)(OC)Oc1c(Cl)cc(C)cc1Cl`, the result was inactive.

Consider `CC(=O)OC(c1ccccc1)C(Cl)(Cl)Cl` (stereo not given), for which the outcome was inactive. As for `ClC1=C(Cl)[C@]2(Cl)[C@H]3[C@H]([C@H]4C=C[C@H]3C4)[C@@]1(Cl)C2(Cl)Cl`, the outcome was inactive. In the case of `CCNc1nc(NC(C)(C)C)nc(SC)n1`, the outcome was inactive.

Turning to `O=C(OC1CCCCC1)c1ccccc1C(=O)OC1CCCCC1`, the AC50 was 13.4 µM (active). As to `CC12CC1(C)C(=O)N(c1cc(Cl)cc(Cl)c1)C2=O` (stereo not given), the outcome was inactive. As to `O=Cc1cccc(Oc2ccccc2)c1`, the outcome was inactive. `CC(C)(OO)c1ccccc1`: the AC50 is 32.7 µM (active). Consider `NC(=O)O`, for which the outcome was inactive. In the case of `CCC(C)(C)c1ccc(O)c(C(C)(C)CC)c1`, the AC50 was 6.49 µM (active). As to `O=C(O)CCC(F)(C(F)(F)F)C(F)(F)F`, the AC50 is 1.93 µM (active) and the outcome was inactive. As for `BrCCBr`, the outcome was inactive.

With `Nc1ncc([N+](=O)[O-])s1`, the result was inactive. Consider `COC[C@H](C)N(C(=O)CCl)c1c(C)csc1C`, for which the outcome was inactive. In the case of `CC(C)(C)c1cc(O)ccc1O`, the AC50 was 4.87 µM (active). As to `CC1(C)Cc2cccc(O)c2O1`, the outcome was inactive. The same measure, in the same setting: to `CN(C)N=O` belongs “inactive”. The same measure, in the same setting: under `ClC(Cl)=C(Cl)C(Cl)=C(Cl)Cl` stands “inactive”. For `C[C@@H]1C[C@@H]([C@H](O)CC2CC(=O)NC(=O)C2)C(=O)[C@@H](C)C1`, the AC50 is 2.32 µM (active). `CC(C)(C)CC(C)(C)c1ccc(O)cc1`: the AC50 was 9 µM (active). For `O=[N+]([O-])c1ccc(O)c([N+](=O)[O-])c1`, the outcome was inactive. On the same count and under the same terms, under `C=CC(=O)OCCCCCC(C)C` stands “inactive”. Consider `CCCCCCCCc1ccc(O)cc1`, for which the AC50 was 25.8 µM (active). For `CCC(=O)C(CC(C)N(C)C)(c1ccccc1)c1ccccc1` (stereo not given), the result was inactive. Take `O=[N+]([O-])c1ccc2c3c(cccc13)CC2`: the outcome was inactive. As for `CC(C)CCCCCCOC(=O)c1ccccc1C(=O)OCCCCCCC(C)C`, the outcome was inactive. Consider `NC(=S)Nc1ccccc1`, for which the result was inactive. As for `COP(=S)(OC)Oc1ccc(S(=O)(=O)N(C)C)cc1`, the result was inactive.
